PubChem BioAssay (NCI)
This is part of a sample that, as a whole, favours compounds with a hit. Of some 79,000 tested, about 15% had one in any assay. Unmarked numbers belong to inactive results. Activity calls are given as the source filed them. No stated cut-off is given here; in the data, active means growth inhibition above about 70%; inactive means the rest.

How the values were obtained:
[1] = NCI Yeast Anticancer Drug Screen. Data for the rad50 strain (AID 155);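 further: 0% = growth of vehicle-only cultures of the same strain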; conditions: S. cerevisiae rad50 strain growth inhibition; at 50.0 µM; active compounds read high
Summary of the method: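 Inhibition values express reduced yeast growth in compound-treated cultures relative to vehicle-treated controls.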

[2] = NCI Yeast Anticancer Drug Screen. Data for the mec2-1 strain (AID 157); conditions: S. cerevisiae mec2-1 strain, at 50.0 µM, active compounds read high
Summary of the method: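 Cells of the genetically defined mec2-1 yeast strain are incubated with test compound. Inhibition of growth is calculated against vehicle-treated controls.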

[3] = NCI Yeast Anticancer Drug Screen. Data for the sgs1 mgt1 strain (AID 161);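 further: 0% = growth of cultures given vehicle only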; conditions: S. cerevisiae sgs1 mgt1 strain, at 50.0 µM, active compounds read high
Summary of the method: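 Test agents were incubated with a DNA-repair-mutant yeast strain. Growth was then read and compared against vehicle-treated controls.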

[4] = NCI Yeast Anticancer Drug Screen. Data for the cln2 rad14 strain (AID 165);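 further: 0% = growth equal to vehicle treated cultures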; conditions: S. cerevisiae cln2 rad14 strain, at 50.0 µM, active compounds read high
Summary of the method: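 The screen exposed genetically defined yeast (cln2 rad14) to test compounds and scored growth inhibition relative to vehicle-treated controls.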

[5] = NCI Yeast Anticancer Drug Screen. Data for the bub3 strain (AID 167); conditions: S. cerevisiae bub3 mutant strain, at 50.0 µM, active compounds read high
Summary of the method: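 Steps: expose the mutant yeast strain to compound; grow alongside vehicle-treated cultures; measure growth; express inhibition against the vehicle cultures.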

[6] = NCI Yeast Anticancer Drug Screen. Data for the mlh1 rad18 strain (AID 175); conditions: S. cerevisiae mlh1 rad18 strain growth inhibition; at 50.0 µM; active compounds read high
Summary of the method: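 Compound-treated yeast growth, normalised to vehicle controls. Strain bears defined DNA repair mutations.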

SMILES | growth inhibition [1] | growth inhibition [2] | growth inhibition [3] | growth inhibition [4] | growth inhibition [5] | growth inhibition [6]
CCCCOC(=O)c1ccc(OC(=O)Nc2ccc(Cl)cc2)cc1 | 10.4% | 42.3% | 39% | -11.2% | 78.7% (active) | 30.2%
NC(CCC(N)C(=O)c1ccccc1)C(=O)c1ccccc1 (stereo not drawn) | -12.2% | -7.75% | 4.35% | 6.8% | -8.8% | 11.7%
CC(=O)OC(C(=O)Nc1ccc(Br)cc1)c1ccccc1 (stereo not drawn) | 4.7% | -3.95% | -4.75% | -35.5% | 11.6% | -6.65%
COc1cc(C[C@H]2C(=O)OCC2Cc2ccc(OC)c(OC)c2)ccc1O (stereo partly drawn) | -39.1% | -60.6% | -26.9% | -5.2% | 2.05% | -22.3%
COc1ccccc1-n1c(NN)nc2ccc(Br)cc2c1=O | 55.6% | 13.4% | 27.4% | 13.2% | 27.2% | -12.4%
CC1=CC(O)(c2ccccc2)C(N2CCOCC2)N1O (stereo not drawn) | -2.85% | -25.6% | -3.5% | 13.6% | 23.4% | -8.55%
O=C(CC(=O)c1ccccc1)CC(Nc1ccccc1)c1ccccc1 (stereo not drawn) | 58% | 10% | 46.1% | -8.5% | 7.55% | 45.9%
O=C1c2ccccc2C(=O)N1CC(O)COc1cccc2ccccc12 (stereo not drawn) | -23.1% | -79.5% | -24.4% | -13.9% | 8.3% | -14.8%
COc1c([N+](=O)[O-])ccc(C(OC(C)=O)OC(C)=O)c1OC(C)=O | 33.9% | 23.1% | 55.8% | 2.35% | 31.9% | 29.4%
OC12CC/C(=N/OCc3ccccc3)CC1c1ccccc12 (stereo not drawn) | 11.2% | -22.9% | -29.8% | -16% | -36.1% | 0.45%
Nc1[nH]c(=O)nc2c1ncn2C1OC(CO)C(O)C1O (stereo not drawn) | -10.3% | -27.6% | -12.3% | -3.65% | -4.25% | -10.2%
O=[N+]([O-])c1ccc2nc(Cl)cnc2c1 | 25.2% | 31.2% | 16.5% | -5.2% | 3.8% | 38.6%
CC(=O)C=NCC(=O)O | -2.45% | -3.4% | -32.2% | -24.8% | -26.6% | -8.8%
Cc1ccc(S(=O)(=O)NC(Cc2ccc(O)cc2)C(=O)O)cc1 (stereo not drawn) | 1.5% | -8.4% | 5.25% | -57.2% | 12.6% | 35.5%
CC(C)(C)n1c(=O)[nH]c(=O)n1C(C)(C)C | 5.75% | -18.4% | -21.9% | 1.9% | -32.8% | -22.2%
CC(C)(C)[Si](C)(C)OC1C(=O)C[C@H]2CCCC[C@@H]12 (stereo partly drawn) | -6.75% | 0.85% | -1.75% | 17.1% | 10.2% | 22.3%
C/C(=N\O)c1sc(-n2nc(-c3ccccc3)cc2-c2ccccc2)nc1C | 13.7% | 4.2% | 37.6% | 25.4% | 30.6% | 19.3%
CC(C)CNC(=S)N/N=C/C=C/c1ccc(C(C)C)cc1 | -18.2% | -12.7% | 20.3% | -16.1% | 53.9% | 0.35%
CC(C)(C)C(=O)Nc1ccc(NS(=O)(=O)c2ccccc2)cc1 | 6.85% | -4.3% | 2.85% | 1.8% | 2.9% | -21.1%

SMILES | growth inhibition [1] | growth inhibition [2] | growth inhibition [3] | growth inhibition [4] | growth inhibition [5] | growth inhibition [6]
NC(N)=Nc1ccccc1OC1OC(CO)C(O)C(O)C1O (stereo not drawn) | -12.4% | 16.1% | 2.55% | -50.5% | -7% | -2.25%
CC(C)CCCC(C)C1CCC2C1CCC1C2CCC2(C)CCC(=O)CCC12C (stereo not drawn) | 24.8% | -2.85% | -2.55% | -17.8% | 1.6% | -4%
CC(C)[O-].CC(C)[O-].O=c1cccccc1[O-].O=c1cccccc1[O-].[Ti+4] | -13.2% | 0.9% | 14.2% | 10.8% | -1.5% | 22.4%
CC1([N+](=O)[O-])COC2(CCCCC2)OC1 | 18.2% | 9.75% | -6.1% | -22.1% | 4.3% | 24.2%
CSSC(SC)SC | 31.9% | -7.85% | 13.6% | -21.1% | -11.6% | 29.6%
CCCCCCc1cc(-c2cc(CCCCCC)nc(N)n2)nc(N)n1 | -4.25% | 7.05% | 0% | 4.55% | -9.1% | 16.4%
Cc1c(/C=N/O)nc2ccccc2c1C(=O)O | -15.1% | -9.25% | -6.5% | -24.1% | -3.85% | -28.9%
O=c1oc(-c2ccccc2)c(-c2ccccc2)o1 | 43% | 22.8% | 21.9% | -46.8% | 45.6% | 46.4%
CC12NC(=O)NC1(C)NC(=O)N2 (stereo not drawn) | -8.85% | -6.3% | -35.9% | -38.9% | -29.6% | 11.6%
O=[N+]([O-])c1ccc(S(=O)(=O)N(CCCBr)c2ccccc2)cc1 | 48.4% | 42.6% | 72.7% (active) | 24.6% | 44.5% | 74.3% (active)
C=CCOCn1cc(C)c(=O)[nH]c1=O | 5.6% | 17.4% | 36.4% | 5.5% | 6.5% | 17.4%
CNc1ccccc1C(N)=S | 5.9% | 2.5% | -2.95% | -26.1% | -5.55% | 11.8%
CCOC(=O)C(NC(=O)Cc1ccccc1)C1NC(C(=O)O)CS1 (stereo not drawn) | 19.9% | 1.8% | 3.2% | -14.8% | -1.05% | -13.8%
[O-]c1c[n+](-c2cc(Cl)ccc2Cl)no1 | 11.2% | 2.9% | -3.4% | 4.8% | -1.4% | 2.55%
Cc1cc2c(cc1C)NC(=O)CC(c1ccccc1)=N2 | 18% | -7.8% | 4.15% | 3.3% | 28.9% | 10.8%
CSCCCS/C1=C/CCCCCCCCCC1 | -1.85% | 11% | -21.9% | 14.8% | -9.35% | -38.6%
COc1cc2oc(=O)ccc2cc1[C@@H]1OC(=O)[C@@]2(C)O[C@@H]12 | -0.75% | -6.3% | -1.35% | -35.7% | 3.35% | -2.85%
COc1ccc(N=C(C)C2C(=O)c3ccccc3C2=O)cc1 | 44% | -21.9% | -10.2% | 13.7% | 16.6% | -30.7%
OC1CCOc2ccccc21 (stereo not drawn) | -29.8% | 10.1% | -11.1% | 10.2% | -14.8% | -6.3%
